Assay outcomes (PubChem)
RPL19A TOR yeast = RPL19A-GFP expression modulators in yeast, primary screen, cell-based, S. cerevisiae, multiplex flow cytometry, MLPCN; S. cerevisiae RPL19A-GFP strain, 3 h; stronger effect = lower value; percent response vs DMSO, % at 10 µM; 0.3% of 330,000 active; AID 2025, 2009;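 active means percent response vs DMSO below 50%; inconclusive means fewer than 70 events counted for the yeast strain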;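 further: median channel GFP fluorescence of the barcoded RPL19A-GFP strain; lower means less RPL19A-GFP as with rapamycin TOR inhibition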
MEP2-GFP yeast = modulators of MEP2-GFP levels in yeast, primary screen, S. cerevisiae, multiplex flow cytometry, MLPCN library | S. cerevisiae MEP2-GFP strain, 3 h; 100% = DMSO control level | GFP response vs DMSO, % at 10 µM | 0.51% of 330,000 active | AID 2016, 2009;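 active means GFP response versus DMSO above a set limit, roughly screen mean plus 3 SD, cut at about 180% in these data; inconclusive means fewer than 70 cells counted for a yeast strain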;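 further: median GFP fluorescence of the barcode-gated MEP2-GFP cells per well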
LAP4-GFP MLPCN = modulators of LAP4-GFP expression in yeast, primary screen, S. cerevisiae, multiplex flow cytometry, MLPCN library; 3 h; median GFP as percent of DMSO wells; GFP response vs DMSO, % at 10 µM; 0.34% of 320,000 active;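 active means GFP response vs DMSO above a set limit, about the screen mean plus 3 SD, cut at about 150% in these data; inconclusive means under 70 cell events counted for the yeast strain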
CIT2-GFP yeast = modulators of CIT2-GFP expression in yeast, primary screen, S. cerevisiae, GFP fusion, multiplex flow cytometry, MLPCN library | S. cerevisiae CIT2-GFP strain, 3 h; 100 means same as DMSO wells | GFP response vs DMSO, % at 10 µM | 0.065% of 320,000 active | AID 2029, 2009;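 active means GFP response relative to DMSO above a set limit, near the screen mean plus 3 SD, cut at about 150% in these data; inconclusive means Fewer than 70 cells measured for a yeast strain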;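 further: ratio of well median GFP fluorescence to mean of DMSO wells on the plate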
VLA-4 inh = inhibition in human VLA-4 binding assay, primary screen, VLA-4 allosteric modulator project, MLPCN library, flow cytometry, VLA-4 expressing cells; Integrin alpha-4 (Homo sapiens), P13612; ligand binding flow cytometry; inhibition, % (about 7 µM as worked out from the volumes in the protocol); 0.2% of 330,000 active; AID 2557, 2010; in the data active means inhibition above about 50%
Target sequence (P13612 whole entry, looked up): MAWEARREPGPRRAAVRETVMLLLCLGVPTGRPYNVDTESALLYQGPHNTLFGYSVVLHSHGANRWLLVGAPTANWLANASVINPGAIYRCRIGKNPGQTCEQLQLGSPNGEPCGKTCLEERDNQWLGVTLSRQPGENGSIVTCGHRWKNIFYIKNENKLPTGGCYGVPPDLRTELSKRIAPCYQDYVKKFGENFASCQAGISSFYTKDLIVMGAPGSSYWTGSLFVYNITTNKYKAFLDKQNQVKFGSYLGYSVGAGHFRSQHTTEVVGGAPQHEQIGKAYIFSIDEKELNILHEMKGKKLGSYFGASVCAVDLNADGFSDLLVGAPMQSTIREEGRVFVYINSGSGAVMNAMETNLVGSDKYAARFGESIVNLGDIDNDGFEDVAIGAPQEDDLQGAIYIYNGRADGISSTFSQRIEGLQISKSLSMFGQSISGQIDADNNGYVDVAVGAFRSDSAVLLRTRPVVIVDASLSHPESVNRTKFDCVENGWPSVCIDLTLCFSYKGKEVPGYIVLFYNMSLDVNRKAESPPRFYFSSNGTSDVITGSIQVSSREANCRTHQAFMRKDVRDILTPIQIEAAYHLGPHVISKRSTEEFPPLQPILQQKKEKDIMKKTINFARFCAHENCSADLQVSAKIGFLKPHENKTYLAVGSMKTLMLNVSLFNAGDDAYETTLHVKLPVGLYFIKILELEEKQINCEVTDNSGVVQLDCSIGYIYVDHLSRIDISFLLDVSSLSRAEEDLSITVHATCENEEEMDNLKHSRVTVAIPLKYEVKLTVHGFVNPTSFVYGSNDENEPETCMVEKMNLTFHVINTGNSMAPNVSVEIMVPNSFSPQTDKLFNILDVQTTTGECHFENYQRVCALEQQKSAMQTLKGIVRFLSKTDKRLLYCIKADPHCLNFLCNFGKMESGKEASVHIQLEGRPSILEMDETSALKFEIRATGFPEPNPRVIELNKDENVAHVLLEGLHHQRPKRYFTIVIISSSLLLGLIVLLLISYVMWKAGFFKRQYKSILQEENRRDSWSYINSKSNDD
AGP1-GFP MLPCN = modulators of AGP1-GFP expression in yeast TOR pathway, primary screen, cell-based, multiplex flow cytometry, S. cerevisiae, MLPCN library | 3 h; GFP as percent of DMSO wells | GFP response vs DMSO, % at 10 µM | 0.02% of 320,000 active | AID 2066, 2009;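 active means GFP response relative to DMSO above a set limit, near screen average plus 3 SD, cut at about 150% in these data; inconclusive means fewer than 70 cells counted for the yeast strain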;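 further: median GFP channel fluorescence of the gated AGP1 strain per well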
LAP4-GFP pick2 = LAP4-GFP expression modulators in yeast, confirmation, cell-based, second cherry pick, flow cytometry | shares compounds with LAP4-GFP MLPCN | S. cerevisiae LAP4-GFP strain, 3 h | GFP response vs DMSO, % at 10 µM | 20% of 590 active | AID 2621, 2010;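 active means GFP signal as percent of the solvent control above about 150%, meaning raised reporter expression, limit read from the data; inconclusive means fewer than 70 cells counted in the well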
MEP2-GFP pick2 = modulators of MEP2-GFP levels in yeast, confirmation, S. cerevisiae, flow cytometry GFP, second cherry picks | S. cerevisiae MEP2-GFP strain, 3 h | shares compounds with LAP4-GFP MLPCN | 10% of 590 active | AID 2622, 2010 | GFP response vs DMSO, % at 10 µM;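 active means GFP signal above 150% of the solvent control wells, that is a rise of more than half; inconclusive means fewer than 70 yeast cells counted in the well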;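 further: median channel GFP fluorescence of all gated yeast cells per well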
RPL19A GFP CP2 = RPL19A-GFP modulators in TOR pathway yeast, confirmation, cell-based, S. cerevisiae, flow cytometry, second cherry pick | shares compounds with LAP4-GFP MLPCN | S. cerevisiae RPL19A-GFP strain, 3 h; stronger effect = lower value; 100% means same as DMSO wells | GFP response vs DMSO, % at 10 µM | 3% of 590 active | AID 2623, 2010;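 active means under 65% GFP response relative to DMSO; inconclusive means yeast strain with under 70 measured events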;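 further: median GFP channel fluorescence per well over the all cells gate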
CIT2 GFP CP2 = modulators of CIT2-GFP expression in yeast, confirmation, flow cytometry, second cherry pick, single plex; AID 2624, 2010; S. cerevisiae CIT2-GFP strain, 3 h; DMSO control wells read 100%; GFP response vs DMSO, % at 10 µM; shares compounds with LAP4-GFP MLPCN; 8% of 590 active;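 active means GFP response vs DMSO above about 150%, limit read from the data; inconclusive means fewer than 70 events counted for a yeast strain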;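 further: median green fluorescence per well over all gated yeast cells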
AGP1 GFP CP2 = AGP1-GFP expression modulators, hit retest, confirmation, cell-based, flow cytometry, S. cerevisiae, cherry pick set 2 | 590 tested, under 10 active | S. cerevisiae AGP1-GFP strain, 3 h | shares compounds with LAP4-GFP MLPCN | percent response vs DMSO, % at 10 µM;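 active means over 150 percent of DMSO response; inconclusive means yeast strain measured with under 70 events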;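 further: median GFP channel fluorescence over all cells without mother daughter split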
s288c autofluor = compound autofluorescence in yeast s288c, dose response, artefact control for yeast TOR pathway GFP screen, s288c strain | shares compounds with LAP4-GFP MLPCN | S. cerevisiae s288c, 520 nm autofluorescence, flow cytometry, 3 h; stronger effect = higher value; zero means same as solvent-only cells | fluorescence change (kMESF span) at 33 µM | 610 tested, under 10 active | AID 2757, 2010;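 active means fluorescence span over the dose series, or activity score, above about 33, limit read from the data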
Yeast autofl DR = autofluorescence of compounds in yeast s288c, dose response, artefact control for yeast TOR pathway GFP screen, primary hits, KU SAR, s288c parental. shares compounds with LAP4-GFP MLPCN. S. cerevisiae s288c parental, compound autofluorescence, flow cytometry, 3 h. fluorescence change (span) at 33 µM. 110 tested, under 10 active. AID 488829, 2010;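 active means fluorescence change span, or the activity score built from it, above 25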
TORC1 bypass gr = wild-type yeast growth inhibition sparing TORC1 bypass cells, mechanism study for yeast TOR pathway GFP screen, BY4741 wild type, TORC1 bypass strain; shares compounds with LAP4-GFP MLPCN; S. cerevisiae BY4741 spot growth rating, 48-72 h; stronger effect = lower value; growth rating (0-3) at 30 µM; 120 tested, under 10 active; AID 504456, 2011;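 active means growth rating at most 1 for wild type yeast while the TORC1 bypass strain still grows fully, rated 3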
A number is an active result. Compounds with a hit are over-represented: about 1.1% of the library has one in this group of screens.

Results for C=CCn1c(C)c(/C=C/c2cc[n+](C)cc2)c2ccccc21 ?
RPL19A TOR yeast: inactive; MEP2-GFP yeast: 286; LAP4-GFP MLPCN: 171; CIT2-GFP yeast: 241; VLA-4 inh: inactive; AGP1-GFP MLPCN: inactive; s288c autofluor: inactive

What do the screens show for `COc1ccccc1CN1CC(C(=O)N(C)Cc2ccncc2C)CCC1=O` (centres undefined)?
RPL19A TOR yeast: inactive; MEP2-GFP yeast: inactive; LAP4-GFP MLPCN: inactive; CIT2-GFP yeast: inactive; VLA-4 inh: inactive; AGP1-GFP MLPCN: inactive

Results for COc1ccc(N2CC(C(=O)Nc3nnc(SCC(=O)N4CCOCC4)s3)CC2=O)cc1 (centres undefined) ?
RPL19A TOR yeast: inactive; MEP2-GFP yeast: inactive; LAP4-GFP MLPCN: 157; CIT2-GFP yeast: inactive; VLA-4 inh: inactive; AGP1-GFP MLPCN: inactive; LAP4-GFP pick2: inactive; MEP2-GFP pick2: inactive; RPL19A GFP CP2: inactive; CIT2 GFP CP2: inactive; AGP1 GFP CP2: inactive

Results for CCOc1ccc(N/N=C(/C#N)C(N)=O)cc1 ?
RPL19A TOR yeast: inactive; MEP2-GFP yeast: 228; LAP4-GFP MLPCN: 210; CIT2-GFP yeast: inactive; VLA-4 inh: inactive; AGP1-GFP MLPCN: inactive; s288c autofluor: inactive

What do the screens show for `O=C(CSC1=NS(=O)(=O)c2ccccc21)Nc1ccccc1`?
RPL19A TOR yeast: inactive; MEP2-GFP yeast: inactive; LAP4-GFP MLPCN: inactive; CIT2-GFP yeast: inactive; VLA-4 inh: inactive; AGP1-GFP MLPCN: inactive; LAP4-GFP pick2: inactive; MEP2-GFP pick2: inactive; RPL19A GFP CP2: 62; CIT2 GFP CP2: inactive; AGP1 GFP CP2: inactive; s288c autofluor: inactive

How did CCCc1c(C)c2c(C)[nH]nc2oc1=O do in these assays?
RPL19A TOR yeast: inactive; MEP2-GFP yeast: inactive; LAP4-GFP MLPCN: inactive; CIT2-GFP yeast: inactive; VLA-4 inh: inactive
